We go through 86 compounds from PubChem BioAssay AID624354 (Sanford-Burnham Center for Chemical Genomics, 2012).

The whole screen tested about 360,000 compounds, of which about 3,800 (1.1%) were called active. The sample holds actives, similar compounds and a random draw of the others, so the mix is not that of the screen. A number with no mark means an inactive call.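 The calls were made as follows: active = compounds causing at least 50% loss of cell viability in the single-dose screen, relative to plate controls; inactive = the rest.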

The test in a line: viability loss with TRAIL in NB7+C8 cells, primary screen, TRAIL sensitizer project, cell-based, ATPlite luminescence (AID 624354). As to conditions: at 10 µM, stronger effect = higher value. For orientation: In ATP-based viability assays light output follows the ATP content of the culture.
`COc1cccc(-c2ccc(SCC(=O)N3CCN(c4ccccc4)CC3)nn2)c1`: the inhibition (viability loss, TRAIL sensitization) is 6.26%. The value for `COc1cccc(CNC(=O)C2CCCN(S(=O)(=O)N3CC(C)CC(C)C3)C2)c1` (stereo unspecified) was -1.49%; that for `CC1CCc2c(sc3c2C2=NS(=O)(=O)CCN2C=N3)C1` (stereo unspecified) was -12.9%. The value for `Cc1ccc(-c2cc(C(=O)N/N=C/C=C/c3ccco3)c3ccccc3n2)cc1C` was 61.5% (active); that for `CN(C)c1nc(N)nc(CSc2nnnn2-c2cccc3ccccc23)n1` was 40.6%; that for `O=C(CN(C(=O)c1csnn1)c1cccc(F)c1)NCc1ccc(F)cc1` was -4.16%.

For the compound `Cc1nc(C(F)(F)F)ccc1C(=O)N1CCC1(C)C(=O)NS(=O)(=O)c1ccccc1` (stereo unspecified), the inhibition (viability loss, TRAIL sensitization) is -0.681%. In the case of `CCc1ccc(-n2c(=S)sc3c(=O)n(-c4ccccc4OC)c(=S)[nH]c32)cc1` it was -3.67%; in that of `Cc1ccc2cc(CCNC(=O)c3ccc4c(c3)OCO4)c(=O)[nH]c2c1`, 1.68%; in that of `Cc1cc(N=Nc2ccc3ccccc3c2)ccc1O`, 55.4% (active). In the case of `COC(=O)C[C@@H]1C=C[C@@H](NC(=O)c2cccnc2)[C@@H](CO)O1` it was -8.25%. In the case of `N#CCCC(C#N)(c1cccnc1)N1CCOCC1` (stereo unspecified) it was -12.1%; in that of `C=CCN(CC=C)S(=O)(=O)c1ccc(C(=O)Nc2nc3c(s2)CCc2ccccc2-3)cc1`, 28.5%.

Consider `CCOc1ccc(/C=C(/NC(=O)c2ccccc2)C(=O)NCCC(=O)O)cc1`, for which the inhibition (viability loss, TRAIL sensitization) was -4.31%.

Turning to `O=c1[nH]c(CCl)nc2cc(-c3ccc(Cl)cc3)sc12`, the inhibition (viability loss, TRAIL sensitization) was 94.8% (active). The value for `COc1ccc(CN2C[C@H]3CON(C)[C@H]3C[C@H]2c2ccc(-c3cccc(F)c3)cc2)cc1` was 17%; that for `O=C(CSc1c2c(nc3ccc(Cl)cc13)CCCC2)NCc1ccco1` was 7.83%. In the case of `Brc1ccc(-c2csc(N/N=C/c3cccnc3)n2)cc1` it was 2.52%.

Consider `Cc1ccc(S(=O)(=O)N(C)C)cc1NC(=O)c1ccc(-n2cncn2)c([N+](=O)[O-])c1`, for which the inhibition (viability loss, TRAIL sensitization) is -6.94%. With `Cc1ccc(-c2nc(-c3cccnc3)sc2CC(=O)Nc2ccc(C)c(Cl)c2)cc1`, the inhibition (viability loss, TRAIL sensitization) is 18.7%. The value for `CSCCC(NC(N)=O)C(=O)N(C)CC(=O)Nc1ccc(C)cc1` (stereo unspecified) was -24.9%; that for `CC(C)CC(=O)N1CCN(Cc2ccccc2Br)CC1` was -13.2%. For `CSc1cc(C)[nH]c(=O)n1`, the inhibition (viability loss, TRAIL sensitization) was -4.86%.

For `Cc1ccc(-c2cn3cc([N+](=O)[O-])ccc3n2)cc1`, the inhibition (viability loss, TRAIL sensitization) is 56.8% (active). In the case of `Cc1c(Br)c([N+](=O)[O-])nn1CC(=O)N1CCN(Cc2ccccc2)CC1` it was -5.96%; in that of `O=C(NCc1cccnc1)c1ccccc1NC(=O)c1c(F)cccc1F`, -13.9%.

In the case of `C[C@@H](Nc1nc(-c2ccccc2)nc2c1oc1ccccc12)C(=O)O`, the inhibition (viability loss, TRAIL sensitization) is -9.15%. As for `CCN(C(=O)COc1ccc(C(=O)c2ccccc2)cc1)c1ccccc1`, the inhibition (viability loss, TRAIL sensitization) is 5.81%. Turning to `Cc1cc(C)cc(OCc2nnc(SCC(=O)OC3CCCCC3)o2)c1`, the inhibition (viability loss, TRAIL sensitization) is -14.3%. In the case of `COC(=O)c1ccccc1N=Nc1c(C)[nH][nH]c1=O` it was -4%; in that of `COc1ccccc1NC1=NC(c2ccc(Cl)cc2)N=C(N)N1` (stereo unspecified), -3.71%. The value for `CCCCc1nc(NCCN)c(C#N)c2c1CSC(C)(C)C2` was 57.7% (active). The value for `NN=C(NN=Cc1ccccc1)c1ccccc1` was 12.4%. Consider `Cc1ccc(C(=O)NC(C)C(c2cccs2)N2CCOCC2)cc1C` (stereo unspecified), for which the inhibition (viability loss, TRAIL sensitization) was -23.4%. The value for `COC(C)(C)[C@]12CC(O)(C(C)C)ON1[C@H]1CCCCC1N2O` (stereo partly specified) was -21.2%; that for `COc1ccc(-c2nc3ccc(Br)cn3c2Cc2ccc(C)cc2)cc1OC` was 3.92%; that for `CC1CN(S(=O)(=O)c2ccccc2)C(C)CN1S(=O)(=O)c1ccccc1` (stereo unspecified) was 7.64%. In the case of `COc1ccc(Br)cc1CN(C)C(=O)C1CC(=O)N(C2CCCC2)C1` (stereo unspecified) it was -13.6%. The value for `Cc1cccc(NS(=O)(=O)c2cccc(C(=O)NNC(=O)c3ccccc3O)c2)c1` was 24.7%; that for `COc1ccc(OC)c(Cc2cnc3nc(N)nc(N)c3c2C)c1` was 84% (active).

As to `C#Cc1ccc(NC(=O)C2(C)CCN2C(=O)Cc2ccc(-c3ccccc3)cc2)cc1` (stereo unspecified), the inhibition (viability loss, TRAIL sensitization) is 73.3% (active). For `C=CCn1c(C)cc(C2=NNC(=NCC)SC2)c1C`, the inhibition (viability loss, TRAIL sensitization) is 92.8% (active).

As to `O=C(COC(=O)c1c(Cl)cccc1Cl)Nc1cccc(S(=O)(=O)NC2=NCCCCC2)c1`, the inhibition (viability loss, TRAIL sensitization) was -2%.

On to `COc1cc(Nc2nc3ccc(Cl)cc3n3cnnc23)cc(OC)c1OC`, for which the inhibition (viability loss, TRAIL sensitization) was 6.53%. The value for `COc1cc(C=NC2CCCCC2)ccc1O` was -2.08%; that for `O=C(OC12CC3CC(CC(C3)C1)C2)c1ccc(NCc2cc(O)ccc2O)cc1` was 86.4% (active); that for `C=CCN(C(=O)Nc1ccc2c(c1)nc(C)n2C)c1ccccc1` was 14.6%.

`CC(=O)N1CCCc2cc(S(=O)(=O)N3CCCC(C(=O)N4CCN(c5cccc(Cl)c5)CC4)C3)ccc21` (stereo unspecified): the inhibition (viability loss, TRAIL sensitization) is 35.8%. In the case of `NC(=O)c1c(NC(=O)c2ccccc2)sc2c1CCCC2` it was 53.3% (active); in that of `CC(C)(C)OC(=O)C[C@H]1C/C=C\C[C@@H](CC(=O)N[C@H](CO)Cc2ccccc2)C(=O)NC[C@@H](c2ccccc2)OC1=O`, -2.43%. The value for `Cc1c(C2=CCN(S(=O)(=O)c3ccc(Cl)cc3)CC2)c2ccccc2n1C` was 9.41%; that for `O=C(Nc1n[nH]c(C(F)(F)F)n1)c1cccs1` was -2.07%; that for `Cc1cc(C)c(S(=O)(=O)NN=C2c3ccccc3[C@H]3Cc4csc[n+]4[C@@H]23)c(C)c1` was -3.55%. In the case of `Cc1cc(OC(=O)c2ccccc2Cl)ccc1N1C(=O)CCC1=O` it was 7.7%; in that of `Cc1ccc(C(=O)COC(=O)c2cccc(N3C(=O)c4c(C)nc5ccccc5c4C3=O)c2)cc1C`, 60.1% (active).

In the case of `CCC(=O)Nc1ccc(S(=O)(=O)Nc2c(NC)c3ccccc3oc2=O)cc1`, the inhibition (viability loss, TRAIL sensitization) was 1.26%. In the case of `N#Cc1ccccc1NC(=O)c1ccc2c(c1)OCO2` it was 0.697%; in that of `COCc1cc(=O)[nH]c2cc(NC(=O)C(F)(F)F)c(C)cc12`, 1.06%. In the case of `CN(c1ccc2nc3ccccc3c(=O)n2n1)C1CCCCC1` it was 91.9% (active); in that of `CC(C)(C)c1nc2ccccc2c(=O)n1N1C(=O)c2ccccc2C1=O`, 11.4%. As for `COc1ccc(CCNC(=O)CSc2nc(-c3ccc(OC)c(OC)c3)ccc2C#N)cc1`, the inhibition (viability loss, TRAIL sensitization) is 28%. In the case of `COc1ccc(Cl)cc1NC(=O)CN(C)C(=O)c1cn(-c2ccccc2)nc1-c1cccs1`, the inhibition (viability loss, TRAIL sensitization) was 21.4%.

Regarding `CCSCc1nc(N)nc(NCCc2ccccc2)n1`, the inhibition (viability loss, TRAIL sensitization) is -10.6%. Regarding `O=C(CCl)Nc1ccc(Sc2ccc(NC(=O)CCl)cc2)cc1`, the inhibition (viability loss, TRAIL sensitization) was 51.1% (active).

For the compound `O=C(CN1CCN(C/C=C/c2ccccc2)CC1)Nc1ccc(F)cc1F`, the inhibition (viability loss, TRAIL sensitization) was 8.21%. As to `O=[N+]([O-])c1ccc2oc(-c3cccc(O)c3)nc2c1`, the inhibition (viability loss, TRAIL sensitization) is 24.5%. In the case of `C=CCN(CC=C)C(=O)CN1C(=O)c2ccccc2C1=O` it was 36.5%; in that of `O=[N+]([O-])c1c(NCCO)cc(Sc2nc3ccccc3s2)c2nonc12`, 20.4%; in that of `COc1cccc(/C=C/C(=O)Nc2ccc3c(c2)OCCO3)c1`, 64.9% (active). The value for `CCCc1cc(C(=O)Nc2ccc(C(=O)OC)cc2)cs1` was -5.01%; that for `Cc1ccc(N(Cc2cc(=O)[nH]c3ccccc23)C(=O)CCl)cc1` was 92.9% (active). In the case of `O=C(COC(=O)c1ccco1)Nc1ccc(Cl)cn1` it was -1.44%.

Consider `Cc1c(O)c(C)c2c(c1O)C(=O)C[C@@H](c1ccccc1)O2`, for which the inhibition (viability loss, TRAIL sensitization) is 18.2%. For the compound `O=C(O)CC(SCC(=O)Nc1ccc(Br)cc1)C(=O)O` (stereo unspecified), the inhibition (viability loss, TRAIL sensitization) is -3.72%. The value for `COC(=O)c1cc(NS(=O)(=O)c2ccc3c(c2)c(=O)n(C)c(=O)n3C)cc(C(=O)OC)c1` was 15.9%. Consider `COc1ccc(C(N)c2csc(NC(=O)Nc3cccc(C(F)(F)F)c3)n2)cc1` (stereo unspecified), for which the inhibition (viability loss, TRAIL sensitization) is 25.4%.

Turning to `CCC(CC)c1nnc(NC(=O)C2CCN(C(=O)c3ccco3)CC2)s1`, the inhibition (viability loss, TRAIL sensitization) was -18.9%. In the case of `CCCn1nc(Oc2nc(NC(C)C)nc(N(C)C)n2)ccc1=O` it was -7.89%; in that of `CS(=O)(=O)c1ccc2c(c1)SC1=NC(=O)/C(=C/c3ccco3)C(=N)N12`, 11.3%.

For `CC(=O)CSc1nnc(CSc2ncccn2)n1C1CCCCC1`, the inhibition (viability loss, TRAIL sensitization) was -3.63%. Regarding `Cc1cc(/C=C2/C(=N)N3C(=NC2=O)SN=C3S(C)(=O)=O)c(C)n1-c1ccccc1`, the inhibition (viability loss, TRAIL sensitization) was 72.2% (active). In the case of `O=C(O)Cc1ccc(NCc2ccccc2Cl)cc1` it was 8.54%. In the case of `CN1CC(c2ccccc2)C2(COc3ccccc3C2=O)C12C(=O)Nc1ccccc12` (stereo unspecified) it was 1.61%; in that of `COCCN(C(=O)c1ccco1)c1nnc(-c2ccc(OC)cc2)s1`, 15.7%; in that of `Cc1cc(Cl)c2oc(C(=O)N3CCC(O)(c4ccccc4)CC3)c(C)c2c1`, 12.6%.

Turning to `Cc1oc2c(F)c(F)c(F)c(F)c2c1S(=O)(=O)Nc1cccc(C(F)(F)F)c1`, the inhibition (viability loss, TRAIL sensitization) was 29.6%.
